Reference: PubChem BioAssay AID1159580 (chemical genetic matrix, 2015)
Hit rate of the full screen: of about 5,500 compounds, about 2,000 (36%) were called active. Not shown: some 18% with an inconclusive outcome. Rule as the data show it: active = normalized growth mostly below about 0.91 (no sharp cut-off); inconclusive = no clear call, values can overlap the other calls; inactive = mostly above about 0.92. The list shows a part of the results.

Experiment: chemical genetic growth profiling, strain panel (AID 1159580);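 also: tested at 20 µM; growth read once vehicle control cultures reached saturation at 30 °C; 1 = growth at the plate median or of vehicle wells; lower values mean less growth of the strain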
Details: S. cerevisiae deletion strains, growth OD

Measured: normalized growth

CC(=O)O[C@@H]1CC2C(C)(C)[C@H](O)C[C@H](O)[C@]2(C)C2CC[C@@]3(C)C(=CC(=O)O[C@H]3c3ccoc3)[C@@]21C (stereo not given in full)
inactive: locus YAL021C, strain ccr4, stronger effect = lower value 0.977 | locus YAL026C, strain drs2, stronger effect = lower value 0.988 | locus YAL030W, strain snc1, stronger effect = lower value 1 | locus YBL061C, strain skt5, stronger effect = lower value 1 | locus YBR009C, strain hhf1, stronger effect = lower value 1.02 | locus YBR023C, strain chs3, stronger effect = lower value 0.991 | locus YBR171W, strain sec66, stronger effect = lower value 1.01 | locus YBR231C, strain swc5, stronger effect = lower value 1 | locus YBR279W, strain paf1, stronger effect = lower value 0.979 | locus YCL011C, strain gbp2, stronger effect = lower value 0.969 | locus YCL016C, strain dcc1, stronger effect = lower value 0.973 | locus YCL069W, strain vba3, stronger effect = lower value 0.99 | locus YCR088W, strain abp1, stronger effect = lower value 0.992 | locus YDL005C, strain med2, stronger effect = lower value 0.981 | locus YDL040C, strain nat1, stronger effect = lower value 0.99 | locus YDR001C, strain nth1, stronger effect = lower value 0.979 | locus YDR069C, strain doa4, stronger effect = lower value 0.983 | locus YDR137W, strain rgp1, stronger effect = lower value 0.981 | locus YDR159W, strain sac3, stronger effect = lower value 0.978 | locus YDR195W, strain ref2 0.989 | locus YDR297W, strain sur2, stronger effect = lower value 0.98 | locus YDR334W, strain swr1, stronger effect = lower value 0.977 | locus YDR335W, strain msn5, stronger effect = lower value 0.973 | locus YDR392W, strain spt3, stronger effect = lower value 0.914 | locus YEL003W, strain gim4, stronger effect = lower value 1.01 | locus YEL037C, strain rad23, stronger effect = lower value 0.99 | locus YEL061C, strain CIN8 (second series), stronger effect = lower value 0.995 | locus YER015W, strain faa2, stronger effect = lower value 0.976 | locus YER016W, strain bim1, stronger effect = lower value 1.01 | locus YER111C, strain swi4, stronger effect = lower value 0.978 | locus YER155C, strain BEM2 (second series), stronger effect = lower value 1.04 | locus YFR010W, strain ubp6, stronger effect = lower value 1.02 | locus YGL167C, strain pmr1, stronger effect = lower value 0.991 | locus YGL173C, strain kem1, stronger effect = lower value 1.05 | locus YGL227W, strain vid30, stronger effect = lower value 0.986 | locus YGL240W, strain doc1, stronger effect = lower value 1.03 | locus YGL253W, strain hxk2, stronger effect = lower value 0.941 | locus YHR013C, strain ard1, stronger effect = lower value 0.952 | locus YHR027C, strain rpn1, stronger effect = lower value 0.979 | locus YHR142W, strain chs7, stronger effect = lower value 0.945 | locus YJL092W, strain hpr5, stronger effect = lower value 0.985 | locus YJL095W, strain BCK1 (second series), stronger effect = lower value 0.991 | locus YJL115W, strain asf1, stronger effect = lower value 0.963 | locus YJL129C, strain trk1, stronger effect = lower value 0.994 | locus YJL154C, strain vps35, stronger effect = lower value 0.981 | locus YJL164C, strain tpk1, stronger effect = lower value 0.992 | locus YJL166W, strain qcr8, stronger effect = lower value 1.02 | locus YKL160W, strain elf1, stronger effect = lower value 0.981 | locus YKR026C, strain gcn3, stronger effect = lower value 0.989 | locus YKR091W, strain srl3, stronger effect = lower value 0.976 | locus YLL001W, strain dnm1, stronger effect = lower value 0.998 | locus YLL026W, stronger effect = lower value 0.996 | locus YLL041C, strain sdh2, stronger effect = lower value 0.984 | locus YLR027C, strain aat2, stronger effect = lower value 1.01 | locus YLR221C, strain rsa3, stronger effect = lower value 1.03 | locus YLR258W, strain gsy2, stronger effect = lower value 0.974 | locus YLR262C, strain YPT6 (second series), stronger effect = lower value 0.967 | locus YLR320W, strain mms22, stronger effect = lower value 1.02 | locus YLR342W, strain FKS1, stronger effect = lower value 0.991 | locus YLR357W, strain rsc2, stronger effect = lower value 0.984 | locus YLR370C, strain arc18, stronger effect = lower value 0.983 | locus YLR384C, strain iki3, stronger effect = lower value 0.978 | locus YML120C, strain ndi1, stronger effect = lower value 1.01 | locus YMR058W, strain fet3, stronger effect = lower value 1 | locus YMR125W, strain sto1, stronger effect = lower value 0.991 | locus YMR129W, stronger effect = lower value 0.972 | locus YMR205C, strain PFK2, stronger effect = lower value 1.04 | locus YMR231W, strain pep5, stronger effect = lower value 1 | locus YNL071W, strain lat1, stronger effect = lower value 1 | locus YNL209W, strain ssb2, stronger effect = lower value 0.968 | locus YNL248C, strain rpa49, stronger effect = lower value 0.967 | locus YNL322C, strain KRE1 (second series), stronger effect = lower value 1.01 | locus YNR049C, strain mso1, stronger effect = lower value 0.961 | locus YOR001W, strain rrp6, stronger effect = lower value 1.03 | locus YOR070C, strain gyp1, stronger effect = lower value 0.989 | locus YOR080W, strain dia2, stronger effect = lower value 0.986 | locus YOR083W, strain WHI5, stronger effect = lower value 0.954 | locus YOR106W, strain vam3, stronger effect = lower value 0.946 | locus YOR265W, strain rbl2, stronger effect = lower value 0.991 | locus YOR270C, strain vph1, stronger effect = lower value 0.926 | locus YOR290C, strain snf2, stronger effect = lower value 0.942 | locus YPL051W, strain arl3, stronger effect = lower value 0.994 | locus YPL078C, strain atp4, stronger effect = lower value 0.988 | locus YPL106C, strain sse1, stronger effect = lower value 0.975 | locus YPL240C, strain hsp82, stronger effect = lower value 0.994
